Assay outcomes: PubChem, several laboratories
Shown are actives, neighbours in structure and some others; about 22% of the full set was active somewhere.
CYP2C9 inhib: inhibitors of human CYP2C9 | P11712 | CYP2C9 Supersomes, luciferin-H conversion, luminescence | inhibition, % at 5 µM | 96,000 tested, 20% active;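 active = blocking of liver enzyme CYP2C9 beyond about 50% at 5 µM, limit read from the data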
F-actin modifier: alters cytoskeleton assembly in HUVEC cells. HUVEC TNFa F-actin phalloidin imaging, high content. inhibition, % at 2 µM. 91,000 tested, 0.18% active;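 active = inhibition above the batch mean plus 3 SD and confirmed as a hit by visual image inspection, cut at about 30% in these data, passing the limit was not always enough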
CYP2C19 inh: blocks human cytochrome P450 2C19; P33261; CYP2C19 Supersomes, luciferin-H EGE luminescence, 30 min; inhibition, % at 5 µM; 96,000 tested, 21% active; AID 778;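 active = CYP2C19 inhibition above a set limit at 5 µM in the primary screen, cut at about 50% in these data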;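 note: plate controls were negative control wells for no effect and 2.5 mM tranylcypromine positive control for full effect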
Target sequence (P33261 whole entry, looked up): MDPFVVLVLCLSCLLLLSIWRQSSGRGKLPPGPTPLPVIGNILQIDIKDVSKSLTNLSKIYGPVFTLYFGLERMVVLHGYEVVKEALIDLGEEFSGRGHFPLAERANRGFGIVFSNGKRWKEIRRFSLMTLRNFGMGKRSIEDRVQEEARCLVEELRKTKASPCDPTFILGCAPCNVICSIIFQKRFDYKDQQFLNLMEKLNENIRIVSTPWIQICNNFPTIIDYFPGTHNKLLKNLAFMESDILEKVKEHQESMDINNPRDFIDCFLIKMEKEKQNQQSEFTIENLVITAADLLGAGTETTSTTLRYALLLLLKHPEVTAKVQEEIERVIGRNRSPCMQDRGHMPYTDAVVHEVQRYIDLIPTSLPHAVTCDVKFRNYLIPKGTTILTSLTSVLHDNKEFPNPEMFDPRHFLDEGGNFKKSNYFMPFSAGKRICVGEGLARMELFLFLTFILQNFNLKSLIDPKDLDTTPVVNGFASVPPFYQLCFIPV
CYP2C9 act: increases human cytochrome P450 2C9 activity | 96,000 tested, 1.4% active | recombinant CYP2C9, luciferin-H conversion, luminescence; hits give high values; factor 1 = untreated enzyme, 0 = blocked | P11712 | activation factor at 5 µM | AID 1024;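 active = activation factor of 2 or more for CYP2C9 at a 5 µM dose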;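 note: 0 = sulfaphenazole-blocked wells and 1 = vehicle-only wells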
CYP2C19 act: cytochrome P450 2C19 (human) activation; P33261; recombinant CYP2C19, luciferin-H EGE luminescence; hits give high values; 0 = fully inhibited enzyme, 1 = untreated enzyme; activation factor at 5 µM; 96,000 tested, under 10 active; AID 1025;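 active = activation factor of at least 2 at 5 µM in the primary screen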;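 note: 0 = wells with 2.5 mM tranylcypromine and 1 = vehicle-only wells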
E-sel TNF inh: blocks E-selectin expression induced by TNF alpha; HUVEC TNFa-induced E-selectin immunofluorescence, high content; inhibition, % at 2 µM; 120,000 tested, 0.71% active; AID 1246;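 active = inhibition above the batch mean plus 3 SD, and confirmed as a hit on visual image review, cut at about 43% in these data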;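 note: 0% = TNF-stimulated DMSO wells and 100% = unstimulated control wells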
* marks the source's active call; other numbers are inactive results; · = no result shown.

SMILES	CYP2C9 inhib	F-actin modifier	CYP2C19 inh	CYP2C9 act	CYP2C19 act	E-sel TNF inh
Cc1ccc(C)c(N(CC(=O)NCc2ccc3c(c2)OCO3)C(=O)CCC(=O)Nc2ccccn2)c1	50.4*	6.3	63.1*	0.5	0.4	-32.1
O=C(COC(=O)C1(c2ccc(F)cc2)CCCC1)NC1CC1	16.7	9.3	55.0*	0.8	0.4	12.0
COc1cc(OC)nc(NC(=O)CSc2nc3ccccc3o2)n1	-18.9	-17.5	85.6*	1.2	0.1	5.5
CC(C)(C)n1nnnc1C(c1cccc(C#N)c1)N1CCC(Cc2ccccc2)CC1 (stereo not given)	83.3*	3.3	65.8*	0.2	0.3	-16.4
O=C(CSc1ncccn1)n1c2c(c3ccccc31)CCCC2	-111.8	-18.9	-2.9	2.1*	1	-23.2
CCn1c(O)c(N=NC(=O)CNC(=O)/C=C/c2ccco2)c2ccccc21	64.7*	0.6	50.5*	0.4	0.5	7.6
CC(C)OC(=O)Cn1c(=O)oc2ccccc21	-15.2	-4.8	23.3	1.2	0.8	5.8
COC(=O)c1ccc(NC(=O)CSc2ccccn2)cc1	54.2*	-7.7	81.5*	0.5	0.2	6.0
COc1ccc2nc(NC(=O)Cc3ccc(OC)c(S(=O)(=O)N4CCOCC4)c3)sc2c1	37.9	-7.9	54.6*	0.6	0.5	·
CCC(CO)Nc1ncnc2c1cnn2-c1ccc(OC)cc1 (stereo not given)	17.1	-2.9	19.0	0.8	0.8	3.9
O=C(Nc1ccc2c(c1)OCO2)C1CC(c2ccccc2Cl)=NO1 (stereo not given)	-75.1	4.8	94.5*	1.8	0.1	6.5
CCOC(=O)Cn1c(CN2CCOCC2)nc2c1c(=O)n(C)c(=O)n2C	-16.9	·	-16.2	1.2	1.2	4.4
O=C(Cc1ccc(Br)cc1)N1CCN(c2ccc(F)cc2)CC1	75.7*	·	96.7*	0.2	0	5.4
CCOC(=O)c1ccc(NC(=O)C2=C(C)Nc3nc(CCCO)nn3C2c2cccc(C)c2)cc1 (stereo not given)	16.9	9.5	15.3	0.8	0.8	·
COCCCNC(=O)CCn1c(=O)c2ccccc2n(CC(=O)NCCc2ccc(OC)c(OC)c2)c1=O	·	·	·	·	·	27.6
C=CCn1c(SCC(=O)NC)nc2sc3c(c2c1=O)CCC3	58.8*	1.3	38.8	0.4	0.6	80.4*
CC(C)(C)NCCOCCOc1ccc(Cl)cc1C(C)(C)C	·	·	·	·	·	-21.4
Cc1nc2[nH]c(=O)c3c(n2n1)NC1=C(C(=O)CC(C)(C)C1)C3c1ccc(F)cc1 (stereo not given)	-4.6	-1.3	-8.9	1	1.1	·
c1csc(C2CCCN2c2nc3nonc3nc2NC2CC2)n1 (stereo not given)	·	·	·	·	·	7.4
COc1ccccc1NC(=O)CN1CCCCC1	37.4	32.6	5.8	0.6	0.9	-3.8
COCCNC(=O)Nc1ccc2nc(-c3cccs3)c(-c3cccs3)nc2c1	51.9*	-7.5	2.2	0.5	1	0.7
COc1ccc(S(=O)(=O)n2ccc(-c3cnc(-c4ccccc4)s3)n2)cc1	69.4*	36.2	21.2	0.3	0.8	26.1
COc1ccc(-c2ccc(SCC(=O)N3c4ccccc4CC3C)nn2)cc1OC (stereo not given)	29.6	8.1	18.6	0.7	0.8	·
Cc1cc(C)nc(N(C#N)Cc2cccc3ccccc23)n1	-193.9	-25.9	59.4*	2.9*	0.4	10.3
COc1cc(S(=O)(=O)n2nc(C)cc2C)c(OC)cc1Cl	28.9	13.3	82.7*	0.7	0.2	-2.6
SMILES	CYP2C9 inhib	F-actin modifier	CYP2C19 inh	CYP2C9 act	CYP2C19 act	E-sel TNF inh
O=C1C2CCCN2C(c2cccc(Br)c2)N1c1ccc(F)cc1 (stereo not given)	12.3	-0.3	15.7	0.9	0.8	13.2
Cc1ccccc1NS(=O)(=O)c1ccc(C2CNC(=O)C2)cc1 (stereo not given)	46.6	14.1	55.8*	0.5	0.4	15.4
Cc1ccnc(SCC(=O)Nc2sc3c(c2C#N)CCCC3)n1	22.6	-18.7	5.1	0.8	0.9	-1.7
O=C(CN1C(=O)NC2(CCCCCC2)C1=O)NCc1ccco1	5.9	-47.5	6.6	0.9	0.9	-18.6
Cc1onc(-c2c(F)cccc2Cl)c1C(=O)NNC(=O)C1CCN(Cc2ccccc2)CC1	·	·	·	·	·	-0.8
CCOc1ccccc1NC(=O)Cc1ccccc1OC	-120.4	-22.4	57.9*	2.2*	0.4	-0.1
Cc1noc(/C=C/c2ccco2)c1S(=O)(=O)N1CCC(C(=O)NC(C)c2ccccc2)CC1 (stereo not given)	29.7	8.2	7.1	0.7	0.9	·
CCOc1ccc(OCC)c(NC(=O)C2CCCN(S(=O)(=O)c3cnc[nH]3)C2)c1 (stereo not given)	79.2*	3.2	44.1	0.2	0.6	-5.5
O=C(N/N=C/c1cccnc1)C(O)(c1ccccc1)c1ccccc1	41.2	-0.9	39.1	0.6	0.6	-63.4
O=C1C2CCCN2C(c2ccc(Br)cc2)N1c1ccc(F)cc1 (stereo not given)	20.7	-6.6	66.4*	0.8	0.3	2.8
CC(C)OC(=O)CSc1nnc(-c2ccccc2)n1N	14.0	12.1	60.5*	0.9	0.4	4.8
Cc1[nH]c2ccccc2c1/C=C(\C#N)C(=O)NC(C)c1ccccc1 (stereo not given)	-110.9	20.3	14.6	2.1*	0.9	9.7
OC(CNc1ccccc1)COc1ccc(OCC(O)CNc2ccccc2)cc1 (stereo not given)	66.9*	5.2	12.8	0.3	0.9	33.1
Cc1cc(-c2ccccc2)nc2[nH]n(-c3ccccc3)c(=O)c12	58.8*	8.0	10.0	0.4	0.9	3.9
Cc1ccc(S(=O)(=O)N2CCCCC2C(=O)NCc2ccco2)cc1 (stereo not given)	32.8	-4.3	93.7*	0.7	0.1	·
Cc1cc(C)c(C)c(S(=O)(=O)N2CCC(C(=O)OCC(=O)N3c4ccccc4NC(=O)C3(C)C)CC2)c1C	-59.7	3.5	70.1*	1.6	0.3	33.7
CCCNC(=O)CS(=O)Cc1nc(-c2ccc(OC)cc2)oc1C (stereo not given)	32.1	·	39.0	0.7	0.6	·
Cc1oc(-c2ccc3c(c2)OCCO3)cc1C(=O)O	72.0*	·	88.1*	0.3	0.1	-20.1
CCOc1ccc(-n2nc3ccc(NC(=O)c4ccc5c(c4)OCCO5)cc3n2)cc1	·	19.2	·	·	·	8.2
CCOc1ccccc1C1NC(=O)NC(C)=C1C(=O)OC1CCCCC1 (stereo not given)	9.3	4.9	-3.1	0.9	1	·
CCOC(=O)C(NC(=O)OC(C)C)(Nc1nccs1)C(F)(F)F (stereo not given)	-6.1	-6.0	55.3*	1.1	0.4	17.3
Cc1nnc(NC(=O)C2COc3ccccc3O2)s1 (stereo not given)	85.5*	·	45.1	0.1	0.5	·
Cc1ccccc1-c1c(C)oc2cc(O)ccc2c1=O	-115.6	49.7	21.9	2.2*	0.8	0.2
CCOC(=O)c1c(NS(C)(=O)=O)sc2c1CCC(C)C2 (stereo not given)	57.1*	4.7	30.8	0.4	0.7	28.9
O=C(CN1C(=O)NC2(CCCc3ccccc32)C1=O)NCc1ccco1 (stereo not given)	78.1*	8.1	-1.4	0.2	1	27.5
COc1cc2c(cc1NC(=O)Cc1ccc(C)cc1)oc1ccccc12	·	·	·	·	·	0.3
O=C(Nc1ccc2c(c1)N(Cc1ccccc1)C(=O)c1ccccc1S2)NC1CC1	76.3*	-2.7	86.9*	0.2	0.1	15.0
O=C(NCc1ccco1)C1CC(=O)N(c2ccc(F)cc2)C1 (stereo not given)	-21.3	5.9	-0.3	1.2	1	-20.8
